Screening results (PubChem BioAssay)
A selection: hits, their analogues and other compounds. The true share with any hit is near 11%.
BAZ2B inh: BAZ2B (human) inhibition | AlphaScreen BAZ2B-H3K14Ac peptide displacement | AID 504333 | Potency, µM (doses to about 114 µM), without a hit: top-dose activity change, negative = inhibition, most hits filed as inhibitors | 360,000 tested, 4.4% active | Q9UIF8; note: % is set by controls: 0 for no effect and ±100 for the full control effect; nearly all actives have a fitted effect of over 60% in size
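In this displacement format the biotinylated H3(5-23) peptide acetylated at Lys14 serves as ligand at 50 nM, with BAZ2B at 50 nM in PBS pH 7.4 containing 0.01% Tween-20. Donor and acceptor beads are 10 ug/mL final.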
JMJD2A Tudor: inhibitors of human JMJD2A Tudor domain. AlphaScreen JMJD2A-Tudor / H3K4me3 peptide binding. Potency, µM (highest dose often 114 µM), inactives show top-dose activity change, negative = inhibition, actives largely listed as inhibitors. 390,000 tested, 4.4% active; note: % is set by controls: 0 for no effect and ±100 for the full control effect; nearly all actives have a fitted effect of over 50% in size
HP1b binding inh: inhibitors of HP1-beta chromodomain binding to methylated histone tails; AlphaScreen HP1-beta / biotin-H3K9me3 peptide binding; Potency, µM (titrated, usually from 114 µM), for the others: top-dose activity change, negative = inhibition, actives largely listed as inhibitors; 390,000 tested, 0.56% active; AID 540317; note: nearly all actives have a fitted effect of over 70% in size
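Compound inhibition of the preformed complex between 50 nM HP1-beta and 50 nM biotinylated H3K9me3 peptide was read by AlphaScreen. Buffer was PBS pH 7.4 with 0.01% Tween-20. Incubations ran 30 min at room temperature, with 10 ug/mL donor/acceptor beads.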
G9a block: inhibitors of human histone lysine methyltransferase G9a. Q96KQ7. G9a H3K9 monomethylation, AlphaScreen, 2 h. Potency, µM (top dose mostly 102 µM), inactives show top-dose activity, negative = inhibition, hits mostly inhibitors. 350,000 tested, 8.8% active. AID 504332; note: % is set by controls: 0 for no effect and ±100 for the full control effect; nearly all actives have a fitted effect of over 75% in size
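AlphaScreen read-out: biotin-H3K9 peptide (500 nM) methylation by 20 nM enzyme with 20 uM SAM, 2 h at room temperature after 15 min compound preincubation; anti-monomethyl H3K9 antibody plus donor/acceptor beads, 10 min dark.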
L3MBTL1 block: inhibitors of human L3MBTL1. AlphaScreen L3MBTL1–H3K9me1 peptide binding. Potency, µM (titrated, usually from 57.1 µM), without a hit: top-dose activity, negative = inhibition, most hits filed as inhibitors. 230,000 tested, 0.66% active; note: % is set by controls: 0 for no effect and ±100 for the full control effect; nearly all actives have a fitted effect of over 60% in size
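L3MBTL1 (50 nM) pre-complexed 30 min with biotinylated H3(1-15)K9me1 peptide (75 nM), then compounds added for 30 min at room temperature; AlphaScreen streptavidin donor/nickel chelate acceptor beads (10 ug/mL final) read after 30 min dark incubation.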
The depositor's hits bear a star; u = inconclusive; x = no result given; [ ] = another dose, or the depositor's remark. Calls come from the whole dose curve; as a rule, active = well fitted inhibition curve with a large enough effect; inconclusive = small, poorly fitted or top-dose-only effect; inactive = no such curve, though single readings can be large or run the other way. Potency is the fitted concentration of half-maximal effect.

SMILES	BAZ2B inh	JMJD2A Tudor	HP1b binding inh	G9a block	L3MBTL1 block
O=C(NCc1cccc(F)c1)c1ccc(CN2CC(=O)N3CCCCC3C2=O)cc1 (stereo not given)	5.4%	-19.5%	-3.0%	7.7%[59 µM]	x
CCOc1cc(/C=N/Nc2cccc(C(=O)O)c2)ccc1OC(=O)c1ccccc1	u	u	u	10µM*	-20.5%
Cc1ccc(NC(=O)CC2OC(=O)c3ccccc32)cc1S(=O)(=O)N1CCCCCC1 (stereo not given)	0.3%	-16.3%	26.8%	u	-4.3%
COc1ccc(NC(=O)C(NC(C)=O)C(=O)NCc2ccccc2)cc1 (stereo not given)	10.7%	8.6%	19.7%	-27.4%[59 µM]	0.1%
O=C(Nc1ccc(Cl)cc1)C1CCN(c2nc3ccccc3n3cccc23)CC1	u	-24.7%	19.6%	-38.5%[59 µM]	x
S=C(NCCCc1cnc[nH]1)NCCCN(Cc1ccc(Cl)c(Cl)c1)c1ccccn1	x	44.7µM*	x	x	x
O=c1c2oc3ccccc3c2n(Cc2ccccc2F)c(=O)n1Cc1ccc2c(c1)OCO2	-4.6%	-10.3%	19.0%	8.7%[59 µM]	x
O=C(CN1CCN(c2ccc(O)cc2)CC1)Nc1ccc(SC(F)F)cc1	u	u	-34.3%	2.24µM*	-0.9%
O=C(Nc1ccc(F)cc1F)C1CCN(S(=O)(=O)c2ccc3[nH]c(=O)ccc3c2)CC1	0.2%	1.9%	27.8%[57 µM]	-0.4%[59 µM]	x
CCCCNC(=S)Nc1ccc([N+](=O)[O-])cc1	-32.2%	-24.7%	6.0%	-16.0%	-9.3%
O=C(O)c1ccc(/C=N/Nc2cccc(C(F)(F)F)c2)cc1	u	-23.1%	4.7%	u	-8.1%
CSCc1cccc(C(=O)OC(C)C(=O)Nc2c(C)n(C)n(-c3ccccc3)c2=O)c1 (stereo not given)	7.1%	5.2%	38.9%	8.91µM*	28.1%
COc1ccc(CN2CCNC(=O)C2CC(=O)NCCCn2cccn2)cc1C (stereo not given)	-15.5%	-4.8%	32.9%	11.1%[0.501 µM]	x
COc1ccc(OC)c2c1C(=O)c1ccccc1C2=O	-1.1%	-12.1%	12.3%	-2.9%[59 µM]	-8.7%
CCOCCCNC(=O)NC(CCC(C)C)c1c(-n2cccc2)sc2c1CCN(C)C2 (stereo not given)	u	-30.0%	4.0%	-49.6%[59 µM]	x
O=C(Nc1ccc2oc(-c3ccncc3)nc2c1)c1ccc(Br)o1	-18.6%	-14.1%	-2.6%	31.6µM*	x
COc1ccc(-c2cc3nc(C4CCN(C(=O)OC(C)(C)C)CC4)c(C(=O)O)cn3n2)cc1	-32.2%	-10.6%	20.1%	79.4µM*	5.8%
O=S(=O)(Nc1ccn(-c2ccccc2)n1)c1ccc(Br)cc1	-12.7%	-11.0%	20.7%	14.1µM*	-13.5%[11.4 µM]
CCOc1ccc(C2/C(=C(/O)c3ccc(S(=O)(=O)N4CCCCC4)cc3)C(=O)C(=O)N2CCCOC)cc1OC (stereo not given)	-22.1%	-4.1%	34.6%	79.4µM*	x
Cc1ccc(NC(=S)NNC(=S)Nc2cccc(C(F)(F)F)c2)cc1	-26.6%	u	u	20µM*	x
NS(=O)(=O)c1ccc(-c2ccc(C=O)o2)cc1	-2.9%	-8.3%[11.4 µM]	51.1%	-42.1%	20.2%
Cc1cccc(Nc2ncnc3c2cnn3C)c1C	-0.5%	-20.5%	2.6%	3.9%[59 µM]	x
CC(=O)c1cccc(NC(=O)c2cccc(NC(=O)c3ccco3)c2)c1	79.4µM*	-15.2%	55.5%	44.7µM*	9.0%
Cc1ccc(-n2c(Cc3cccs3)nnc2SCC(=O)Nc2ccc(S(N)(=O)=O)cc2)cc1	4.2%	-25.7%	6.1%	44.7µM*	-3.6%
NC(CSCc1ccccc1Cl)C(=O)O (stereo not given)	u	-5.7%	41.7%	35.5µM*	-2.6%
SMILES	BAZ2B inh	JMJD2A Tudor	HP1b binding inh	G9a block	L3MBTL1 block
O=C(/C(=C/O)N=Nc1ccccc1)c1ccco1	u	u	u	-48.5%	-13.1%
CCN(CC)S(=O)(=O)c1ccc2c(c1)N(CC(=O)Nc1cccnc1Cl)C(=O)CO2	2.5%	-5.4%	45.6%	u	x
Cc1onc(-c2ccccc2Cl)c1C(=O)O/N=C(\N)c1ccc([N+](=O)[O-])o1	u	u	-11.6%	35.5µM*	-2.5%
Nc1nonc1-n1nnc(C(=O)N/N=C/c2c(Cl)cccc2Cl)c1CN1CCOCC1	5.4%	-2.1%	20.5%	-8.6%	x
CCOc1ccc(C(=O)/C=C/c2ccc(OC)c(OC)c2)cc1	-14.7%	-9.6%	21.8%	u	-8.8%
O=C(CN1CCN(Cc2ccccc2)CC1)c1c[nH]c2ccccc12	-5.0%	1.5%[11.4 µM]	55.1%	39.8µM*	-1.5%
CCn1c(C(=O)NCc2ccccc2OC)cc2sccc21	-7.6%	u	-10.4%	0.2%[59 µM]	x
O=S(=O)(Nc1ccc(O)c(Sc2nc3ccccc3s2)c1)c1cccc2ccccc12	-27.2%	-35.5%	-11.2%	44.7µM*	-23.9%
Oc1ccc(/C=N/Nc2ccc(Cl)nn2)c(O)c1O	10µM*	11.2µM*	u	u	x
CCn1c(SC)nc2c([nH]c3ccccc32)c1=O	-0.5%	-8.7%	42.1%	3.5%[59 µM]	x
O=c1ccn(CCOc2ccc(Cl)cc2)c(=O)[nH]1	-7.2%	9.3%	8.9%	-14.3%[2.33 µM]	37.0%
COc1ccc(-n2c(C)cc(C(=O)CN3C(=O)c4ccccc4C3=O)c2C)cc1	-35.3%	-28.2%	11.1%	1.4%[59 µM]	-17.2%
COc1ccc(C(Nc2ccccn2)c2c(NC(=O)c3ccco3)sc(C)c2C)cc1 (stereo not given)	u	u	6.3%	44.7µM*	-7.8%
COc1cc(CN2CCCCCC2)cc(OC)c1	0.0%	-5.5%	32.4%	13.4%	-1.9%
OCCC1CN(Cc2nc3ccccc3s2)CCN1CCc1ccccc1 (stereo not given)	-26.5%	-26.9%	7.5%[57 µM]	-16.9%	-13.6%
CCOC(=O)c1cc(S(=O)(=O)Nc2cc(C)c(Cl)cc2OC)[nH]n1	-34.2%	u	1.3%[57 µM]	14.1µM*	x
CCOC(=O)N1CCc2c(sc(NCc3ccc(N(CC)CC)cc3)c2C(=O)Nc2cc(OC)ccc2OC)C1	7.94µM*	u	u	7.08µM*	x
CCOc1cccc(C(=O)N(Cc2ccc(C(C)C)cc2)C2CCS(=O)(=O)C2)c1 (stereo not given)	4.6%	-9.3%	19.7%	-5.2%[59 µM]	x
C#CCOCCOCCOCCNc1nc(N2CCN(C(=O)[C@H](CCCCN)n3cc(CCCC)nn3)CC2)nc(N2CCN(C(=O)[C@H](Cc3ccc(O)cc3)n3cc(CCO)nn3)CC2)n1	u	79.4µM*	-18.6%	39.8µM*	8.8%
Cn1c(=O)c2c(SCC(=O)Nc3ccccc3C(F)(F)F)nc(C3CCCC3)nc2n(C)c1=O	1.6%	-9.4%	24.3%[57 µM]	-1.3%[59 µM]	x
COc1ccc(-c2csc3ncnc(N4CCN(c5cccc(OC)c5)CC4)c23)cc1	-19.9%	-29.2%	-1.6%	x	x
CC1(C)CC1C(=O)Nc1ccc([N+](=O)[O-])cc1Br (stereo not given)	1.2%	-18.8%	-5.9%	-21.5%	-5.2%
